Consider seven molecules from ChEMBL document CHEMBL1961873, “Compounds: GSK PKIS; Assays: Nanosyn kinase panel” (2012).

Experiment [1] deals with Mitogen-activated protein kinase 3 (Homo sapiens) (UniProt P27361). The conditions noted are these: at 1 µM.
In experiment [2] the target is SRSF protein kinase 3 (Homo sapiens) (UniProt Q9UPE1). To be noted: at 0.1 µM.
Experiment [3] has the same target. The conditions noted are these: at 1 µM.
The target in experiment [4] is Mitogen-activated protein kinase 14 (Homo sapiens) (UniProt Q16539). The conditions noted are these: at 0.1 µM.
The target is the same in experiment [5]. To be noted: at 1 µM.
The target of experiment [6] is Mitogen-activated protein kinase 11 (Homo sapiens) (UniProt Q15759). To be noted: at 0.1 µM.
The target is the same in experiment [7]. To be noted: at 1 µM.
For experiment [8], the target named is T1, Mitogen-activated protein kinase 13 (Homo sapiens) (UniProt O15264).
T1 sequence (whole entry): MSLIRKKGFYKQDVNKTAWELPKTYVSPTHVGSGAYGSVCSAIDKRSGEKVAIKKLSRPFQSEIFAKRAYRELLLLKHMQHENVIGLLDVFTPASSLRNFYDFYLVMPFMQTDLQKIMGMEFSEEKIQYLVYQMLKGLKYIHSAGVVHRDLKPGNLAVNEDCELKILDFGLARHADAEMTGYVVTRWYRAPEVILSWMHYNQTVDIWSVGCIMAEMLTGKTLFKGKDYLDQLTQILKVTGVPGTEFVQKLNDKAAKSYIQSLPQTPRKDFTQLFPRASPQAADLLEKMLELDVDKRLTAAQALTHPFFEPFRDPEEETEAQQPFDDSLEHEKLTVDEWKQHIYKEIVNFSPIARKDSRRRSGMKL
The conditions noted are these: at 0.1 µM.

The target in experiment [9] is T1, Mitogen-activated protein kinase 13 (Homo sapiens). The conditions noted are these: at 1 µM.
Experiment [10] concerns the target T2, Mitogen-activated protein kinase 12 (Homo sapiens) (UniProt P53778).
T2 sequence (whole entry): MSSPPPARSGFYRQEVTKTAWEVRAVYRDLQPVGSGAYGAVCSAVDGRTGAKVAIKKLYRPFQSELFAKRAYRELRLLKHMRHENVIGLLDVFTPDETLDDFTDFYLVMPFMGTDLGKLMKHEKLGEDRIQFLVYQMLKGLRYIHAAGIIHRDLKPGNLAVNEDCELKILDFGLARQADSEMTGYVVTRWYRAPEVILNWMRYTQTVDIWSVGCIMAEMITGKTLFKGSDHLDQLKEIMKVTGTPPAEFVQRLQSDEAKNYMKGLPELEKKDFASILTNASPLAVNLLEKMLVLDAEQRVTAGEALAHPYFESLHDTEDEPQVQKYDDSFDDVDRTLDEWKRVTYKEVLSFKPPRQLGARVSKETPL
The conditions noted are these: at 0.1 µM.

Experiment [11] addresses T2, Mitogen-activated protein kinase 12 (Homo sapiens). The conditions noted are these: at 1 µM.
In experiment [12] the target is SRSF protein kinase 1 (Homo sapiens) (UniProt Q96SB4). The conditions noted are these: at 0.1 µM.
The target is the same in experiment [13]. The conditions noted are these: at 1 µM.
The target of experiment [14] is Phosphatidylinositol 4,5-bisphosphate 3-kinase catalytic subunit alpha isoform (Homo sapiens) (UniProt P42336). To be noted: at 0.1 µM.
For experiment [15] the target is unchanged. The conditions noted are these: at 1 µM.
For experiment [16], the target named is T3, Phosphatidylinositol 4,5-bisphosphate 3-kinase catalytic subunit delta isoform (Homo sapiens) (UniProt O00329).
T3 sequence (whole entry): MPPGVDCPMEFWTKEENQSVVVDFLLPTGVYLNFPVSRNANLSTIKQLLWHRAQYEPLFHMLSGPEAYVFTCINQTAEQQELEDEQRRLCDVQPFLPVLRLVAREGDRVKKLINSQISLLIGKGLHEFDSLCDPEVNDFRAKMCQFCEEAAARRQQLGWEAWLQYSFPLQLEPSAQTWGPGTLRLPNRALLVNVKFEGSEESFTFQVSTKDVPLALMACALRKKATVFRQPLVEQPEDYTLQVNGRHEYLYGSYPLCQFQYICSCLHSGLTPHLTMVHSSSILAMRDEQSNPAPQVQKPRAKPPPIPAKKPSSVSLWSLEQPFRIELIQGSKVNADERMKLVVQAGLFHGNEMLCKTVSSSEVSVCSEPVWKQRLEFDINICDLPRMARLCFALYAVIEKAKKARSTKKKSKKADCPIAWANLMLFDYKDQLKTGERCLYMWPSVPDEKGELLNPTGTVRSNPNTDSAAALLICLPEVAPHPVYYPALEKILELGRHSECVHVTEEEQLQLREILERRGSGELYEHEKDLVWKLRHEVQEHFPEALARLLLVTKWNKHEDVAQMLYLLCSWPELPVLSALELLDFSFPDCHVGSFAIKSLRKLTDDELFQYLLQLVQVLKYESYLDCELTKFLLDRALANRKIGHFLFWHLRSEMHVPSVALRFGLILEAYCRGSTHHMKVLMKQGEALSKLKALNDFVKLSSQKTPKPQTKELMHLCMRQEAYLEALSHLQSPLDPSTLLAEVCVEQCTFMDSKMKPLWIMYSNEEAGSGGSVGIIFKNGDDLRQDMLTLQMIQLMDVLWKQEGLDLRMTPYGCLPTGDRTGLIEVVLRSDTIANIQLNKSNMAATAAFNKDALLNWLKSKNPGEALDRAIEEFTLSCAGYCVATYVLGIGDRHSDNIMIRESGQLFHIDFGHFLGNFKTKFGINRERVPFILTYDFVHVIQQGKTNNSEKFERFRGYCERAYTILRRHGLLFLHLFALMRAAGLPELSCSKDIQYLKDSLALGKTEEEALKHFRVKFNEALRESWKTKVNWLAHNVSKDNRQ
The conditions noted are these: at 0.1 µM.

Experiment [17] concerns the target T3, Phosphatidylinositol 4,5-bisphosphate 3-kinase catalytic subunit delta isoform (Homo sapiens). To be noted: at 1 µM.
Experiment [18] addresses Phosphatidylinositol 4-kinase beta (Homo sapiens) (UniProt Q9UBF8). The conditions noted are these: at 0.1 µM.
Experiment [19] shares this target. To be noted: at 1 µM.
Experiment [20] has as its target Sphingosine kinase 1 (Homo sapiens) (UniProt Q9NYA1). The conditions noted are these: at 0.1 µM.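 Further: mean percent inhibition of SPHK1 activity, measured within the GSK PKIS screening panel.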

Sequence of SRSF protein kinase 3 (Homo sapiens) (Q9UPE1 whole entry): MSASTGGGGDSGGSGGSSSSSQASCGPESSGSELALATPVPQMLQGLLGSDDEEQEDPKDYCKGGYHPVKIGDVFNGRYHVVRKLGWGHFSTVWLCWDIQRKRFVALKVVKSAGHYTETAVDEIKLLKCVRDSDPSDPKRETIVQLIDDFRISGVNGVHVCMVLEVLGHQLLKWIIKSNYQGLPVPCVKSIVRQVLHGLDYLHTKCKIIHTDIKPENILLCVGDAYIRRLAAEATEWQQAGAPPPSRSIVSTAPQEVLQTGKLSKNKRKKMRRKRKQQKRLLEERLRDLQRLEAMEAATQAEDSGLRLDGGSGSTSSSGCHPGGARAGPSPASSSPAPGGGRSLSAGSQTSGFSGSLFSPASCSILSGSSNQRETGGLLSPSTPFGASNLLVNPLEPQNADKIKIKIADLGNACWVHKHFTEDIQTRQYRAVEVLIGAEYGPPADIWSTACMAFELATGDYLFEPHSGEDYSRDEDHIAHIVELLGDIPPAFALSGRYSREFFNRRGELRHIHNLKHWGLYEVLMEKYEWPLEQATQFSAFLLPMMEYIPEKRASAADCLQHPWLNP
Sequence of Phosphatidylinositol 4-kinase beta (Homo sapiens) (Q9UBF8 2-816 limits assumed): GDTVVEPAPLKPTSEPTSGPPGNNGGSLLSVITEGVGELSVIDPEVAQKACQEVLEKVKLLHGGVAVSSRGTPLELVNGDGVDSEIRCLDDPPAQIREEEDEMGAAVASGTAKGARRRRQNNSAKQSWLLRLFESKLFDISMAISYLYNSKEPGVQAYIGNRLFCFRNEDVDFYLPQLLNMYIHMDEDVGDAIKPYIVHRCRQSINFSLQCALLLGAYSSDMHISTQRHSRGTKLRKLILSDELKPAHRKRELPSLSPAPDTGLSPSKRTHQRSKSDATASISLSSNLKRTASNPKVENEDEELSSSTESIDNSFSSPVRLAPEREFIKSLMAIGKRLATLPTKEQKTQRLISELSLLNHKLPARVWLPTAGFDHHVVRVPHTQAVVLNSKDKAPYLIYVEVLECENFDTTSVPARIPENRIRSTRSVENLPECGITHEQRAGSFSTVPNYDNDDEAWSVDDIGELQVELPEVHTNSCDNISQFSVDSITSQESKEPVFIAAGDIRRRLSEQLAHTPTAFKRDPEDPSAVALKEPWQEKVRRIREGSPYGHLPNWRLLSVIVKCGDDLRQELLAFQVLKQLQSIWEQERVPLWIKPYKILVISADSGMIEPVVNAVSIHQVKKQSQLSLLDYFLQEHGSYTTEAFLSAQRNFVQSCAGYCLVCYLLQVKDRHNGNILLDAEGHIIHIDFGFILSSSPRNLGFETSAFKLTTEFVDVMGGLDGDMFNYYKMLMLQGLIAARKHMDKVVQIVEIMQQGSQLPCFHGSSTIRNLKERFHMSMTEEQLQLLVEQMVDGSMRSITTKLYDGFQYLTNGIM
Sequence of Mitogen-activated protein kinase 11 (Homo sapiens) (Q15759 whole entry): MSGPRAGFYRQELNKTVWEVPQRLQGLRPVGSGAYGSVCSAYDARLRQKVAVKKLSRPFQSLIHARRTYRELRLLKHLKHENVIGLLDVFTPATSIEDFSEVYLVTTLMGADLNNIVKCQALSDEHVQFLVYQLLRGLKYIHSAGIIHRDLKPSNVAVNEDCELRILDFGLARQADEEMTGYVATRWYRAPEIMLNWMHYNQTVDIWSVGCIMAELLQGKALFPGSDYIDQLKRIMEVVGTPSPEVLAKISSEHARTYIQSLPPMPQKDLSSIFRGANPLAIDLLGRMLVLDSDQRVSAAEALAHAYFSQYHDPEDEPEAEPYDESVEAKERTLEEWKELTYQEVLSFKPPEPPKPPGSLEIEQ
Sequence of Mitogen-activated protein kinase 14 (Homo sapiens) (Q16539 whole entry): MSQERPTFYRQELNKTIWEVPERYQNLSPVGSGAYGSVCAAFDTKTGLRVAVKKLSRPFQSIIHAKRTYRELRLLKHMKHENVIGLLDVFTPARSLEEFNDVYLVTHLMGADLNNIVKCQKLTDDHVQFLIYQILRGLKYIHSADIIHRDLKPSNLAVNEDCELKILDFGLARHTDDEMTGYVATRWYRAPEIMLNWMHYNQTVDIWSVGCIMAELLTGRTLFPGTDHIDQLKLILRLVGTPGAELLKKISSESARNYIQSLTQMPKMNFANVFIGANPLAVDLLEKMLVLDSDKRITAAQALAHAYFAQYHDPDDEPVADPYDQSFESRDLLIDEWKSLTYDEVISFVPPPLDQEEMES
Sequence of Sphingosine kinase 1 (Homo sapiens) (Q9NYA1 whole entry): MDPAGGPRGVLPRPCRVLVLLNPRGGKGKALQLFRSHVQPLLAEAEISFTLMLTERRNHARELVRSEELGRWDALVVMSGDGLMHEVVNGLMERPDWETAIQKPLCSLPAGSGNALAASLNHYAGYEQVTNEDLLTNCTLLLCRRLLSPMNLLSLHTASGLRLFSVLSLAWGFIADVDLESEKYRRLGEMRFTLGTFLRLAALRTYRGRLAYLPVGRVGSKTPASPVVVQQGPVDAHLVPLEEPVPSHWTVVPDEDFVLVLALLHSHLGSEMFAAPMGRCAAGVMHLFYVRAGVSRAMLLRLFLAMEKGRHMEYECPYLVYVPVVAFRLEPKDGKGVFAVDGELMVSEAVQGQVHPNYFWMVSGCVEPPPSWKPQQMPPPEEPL
Sequence of Phosphatidylinositol 4,5-bisphosphate 3-kinase catalytic subunit alpha isoform (Homo sapiens) (P42336 whole entry, canonical isoform): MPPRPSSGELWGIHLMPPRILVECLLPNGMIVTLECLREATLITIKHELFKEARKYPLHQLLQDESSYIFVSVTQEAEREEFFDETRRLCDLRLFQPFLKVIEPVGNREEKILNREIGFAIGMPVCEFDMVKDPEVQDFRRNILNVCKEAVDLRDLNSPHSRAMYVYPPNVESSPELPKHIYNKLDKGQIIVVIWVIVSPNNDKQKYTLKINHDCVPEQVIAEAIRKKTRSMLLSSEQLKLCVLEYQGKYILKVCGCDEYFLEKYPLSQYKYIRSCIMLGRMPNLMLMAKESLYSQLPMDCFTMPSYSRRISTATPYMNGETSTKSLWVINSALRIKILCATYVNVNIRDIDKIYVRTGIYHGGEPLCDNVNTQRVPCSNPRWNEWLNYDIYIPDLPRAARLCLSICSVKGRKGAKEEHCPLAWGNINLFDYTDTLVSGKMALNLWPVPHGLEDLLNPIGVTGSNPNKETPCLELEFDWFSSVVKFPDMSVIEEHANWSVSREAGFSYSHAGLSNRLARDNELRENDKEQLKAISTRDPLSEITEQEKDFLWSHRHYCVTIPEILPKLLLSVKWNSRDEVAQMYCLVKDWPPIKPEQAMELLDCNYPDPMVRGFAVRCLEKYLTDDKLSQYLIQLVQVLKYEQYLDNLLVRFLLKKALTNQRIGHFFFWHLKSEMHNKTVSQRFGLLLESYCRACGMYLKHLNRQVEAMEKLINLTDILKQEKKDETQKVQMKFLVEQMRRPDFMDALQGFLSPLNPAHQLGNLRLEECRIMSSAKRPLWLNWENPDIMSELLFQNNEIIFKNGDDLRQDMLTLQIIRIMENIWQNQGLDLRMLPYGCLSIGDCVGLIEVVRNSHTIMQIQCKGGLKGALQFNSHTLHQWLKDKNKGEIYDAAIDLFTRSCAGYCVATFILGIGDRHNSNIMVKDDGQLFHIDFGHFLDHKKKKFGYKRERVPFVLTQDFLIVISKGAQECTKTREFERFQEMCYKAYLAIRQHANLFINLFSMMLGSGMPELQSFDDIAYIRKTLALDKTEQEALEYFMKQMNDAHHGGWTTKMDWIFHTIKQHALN
Sequence of SRSF protein kinase 1 (Homo sapiens) (Q96SB4 whole entry): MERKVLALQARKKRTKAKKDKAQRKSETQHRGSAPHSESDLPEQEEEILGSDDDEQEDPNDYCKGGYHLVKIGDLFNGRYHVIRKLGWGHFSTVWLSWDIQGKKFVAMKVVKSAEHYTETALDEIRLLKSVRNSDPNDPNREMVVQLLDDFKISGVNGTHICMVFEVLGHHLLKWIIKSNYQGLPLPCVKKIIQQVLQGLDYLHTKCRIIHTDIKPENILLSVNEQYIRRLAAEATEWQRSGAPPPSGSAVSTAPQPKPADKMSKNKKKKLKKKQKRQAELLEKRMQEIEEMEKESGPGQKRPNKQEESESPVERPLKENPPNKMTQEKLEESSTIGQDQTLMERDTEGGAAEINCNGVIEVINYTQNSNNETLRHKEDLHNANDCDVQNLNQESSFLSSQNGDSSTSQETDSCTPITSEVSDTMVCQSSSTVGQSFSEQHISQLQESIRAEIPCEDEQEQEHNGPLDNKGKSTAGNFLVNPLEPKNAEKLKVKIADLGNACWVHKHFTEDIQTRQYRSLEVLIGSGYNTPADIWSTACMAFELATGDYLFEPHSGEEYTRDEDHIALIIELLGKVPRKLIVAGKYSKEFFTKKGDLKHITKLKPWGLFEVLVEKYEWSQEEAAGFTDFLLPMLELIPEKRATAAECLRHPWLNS
Sequence of Mitogen-activated protein kinase 3 (Homo sapiens) (P27361 whole entry): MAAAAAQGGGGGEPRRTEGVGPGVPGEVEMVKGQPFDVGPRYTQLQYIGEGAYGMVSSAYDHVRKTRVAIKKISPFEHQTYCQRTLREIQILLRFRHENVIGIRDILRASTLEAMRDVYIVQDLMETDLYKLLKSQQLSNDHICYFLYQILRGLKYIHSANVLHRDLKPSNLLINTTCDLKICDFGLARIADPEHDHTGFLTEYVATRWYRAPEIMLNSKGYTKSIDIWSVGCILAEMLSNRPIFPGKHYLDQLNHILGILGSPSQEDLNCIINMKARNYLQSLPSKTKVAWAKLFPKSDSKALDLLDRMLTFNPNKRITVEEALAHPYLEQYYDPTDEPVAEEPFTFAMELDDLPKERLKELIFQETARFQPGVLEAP

Turning to `COc1cccc(-n2ncc3c(N/N=C/c4cccc(F)c4)ncnc32)c1`, the inhibition in experiment [1] was 0.85%; in [2] it was -2.57%; in experiment [3] it was -3.83%; in experiment [4] it was -0.34%; in experiment [5], 5.39%; in experiment [6] it was 3.19%. For the same molecule, the inhibition was 0% in experiment [7]; 2.14% in [8]; 6.21% in experiment [9]; 4.04% in experiment [10]; 2.67% in [11]; -1.75% in experiment [12]. The inhibition in [13] is -2.37%; in [14], 2.47%; in experiment [15], 4.79%; in experiment [16], 2.15%; in experiment [17], 5.82%; in experiment [18] it was 2.02%. Moreover, the inhibition was -7.13% in [19] and -0.37% in experiment [20].

On to `CS(=O)(=O)Nc1ccc(N/C=C2\C(=O)Nc3ccccc32)cc1`, for which the inhibition was -3.47% in [1]; 1.49% in experiment [2]; 0.17% in experiment [3]; -4.68% in experiment [4]; -2.23% in experiment [5]; -0.39% in experiment [6]. Moreover, the inhibition in [7] is 3.42%; in [8], -3.94%; in experiment [9] it was -3.87%; in experiment [10], -2.29%; in experiment [11], -0.19%; in experiment [12], 1.24%. Moreover, the inhibition was 1.9% in experiment [13]; -2.27% in experiment [14]; -1.98% in experiment [15]; -1.26% in experiment [16]; -0.45% in experiment [17]; -4.55% in [18]. For the same molecule, the inhibition in [19] is -0.72%; in experiment [20], -0.88%.

Take `CCN1CCC(CC(=O)Nc2n[nH]c3nc(-c4cccs4)c(Br)cc23)CC1`: the inhibition in experiment [1] is 0.02%; in [2], -0.78%; in [3], 2.42%; in [4], -3.19%; in [5] it was 0.26%; in [6], -1.99%. Also, the inhibition is 3.07% in experiment [7]; -0.36% in [8]; -1.98% in [9]; -1.67% in experiment [10]; -2.22% in experiment [11]; 1.28% in [12]. The inhibition in [13] was 1.67%; in experiment [14], -1.25%; in experiment [15] it was -0.57%; in [16], 0.69%; in [17] it was 2.28%; in experiment [18], 4.28%. The inhibition was -0.5% in experiment [19] and -0.97% in experiment [20].

Regarding `O=C1NC(=O)C(c2cccc(Cl)c2)=C1Nc1ccc(O)c(Cl)c1`, the inhibition in experiment [1] was 2.28%; in [2], -0.01%; in experiment [3], 2.47%; in [4] it was 1.38%; in experiment [5], 8.66%; in experiment [6], 1.96%. For the same molecule, the inhibition in [7] is 4.99%; in experiment [8] it was 0.26%; in [9], 0.3%; in [10], -0.58%; in [11], 0.35%; in [12] it was -2.71%. The inhibition was -4.83% in experiment [13]; -1.72% in [14]; 5.36% in [15]; 0.8% in [16]; 4.17% in experiment [17]; -4.92% in experiment [18]. In addition, the inhibition in experiment [19] amounted to 1.17%; in [20], 1.58%.

As to `COc1ccc(COc2ccc(Cc3cnc(N)nc3N)cc2OC)cc1`, the inhibition in [1] turned out to be 0.29%; in [2] it was 2.01%; in experiment [3], 0.79%; in experiment [4] it was 0.58%; in experiment [5] it was 4.45%; in experiment [6], 2.44%. The inhibition in experiment [7] is 1%; in [9], 0.37%; in experiment [10] it was -1.2%; in [11], 1.41%; in [12], -0.52%; in [13], -2.52%. Moreover, the inhibition was 0.14% in [14]; 1.07% in experiment [15]; -0.96% in experiment [16]; 0.68% in experiment [17]; 2.15% in experiment [18]; -1.98% in experiment [19]. Moreover, the inhibition in experiment [20] is -3.33%.

On to `N#Cc1c(NC(=O)c2cccc3ccccc23)sc2c1CCCC2`, for which the inhibition in [1] was 0.11%; in experiment [2] it was -0.61%; in [3], -2.89%; in experiment [4], 2.97%; in experiment [5] it was 5.23%; in experiment [6], 0.78%. The inhibition in experiment [7] is 4.42%; in [8] it was 2.16%; in experiment [9] it was 3.76%; in experiment [10] it was 2.38%; in experiment [11], 2.56%; in experiment [12], -2.33%. Besides, the inhibition in [13] was -3.29%; in experiment [14], 1.58%; in experiment [15], 4.62%; in experiment [16], 2.32%; in [17], 4.96%; in experiment [18], -2.84%. Moreover, the inhibition is -0.74% in experiment [19] and -0.7% in experiment [20].

On to `CCn1c(-c2nonc2N)nc2cncc(C(=O)N3CCNCC3)c21`, for which the inhibition in [1] was 7.02%; in [2], 0.64%; in [3], -1.54%; in experiment [4], 14.5%; in [5] it was 20.5%; in [6], 5.86%. For the same molecule, the inhibition in experiment [7] was 5.3%; in experiment [8] it was 6.15%; in experiment [9], 7.35%; in experiment [10], 3.73%; in [11] it was 5.97%; in experiment [12], -1.32%. In addition, the inhibition is -1.85% in experiment [13]; 5.78% in experiment [14]; 5.67% in experiment [15]; 1.16% in experiment [16]; 2.58% in [17]; -4.56% in [18]. The inhibition in experiment [20] was -1.49%.

As usually defined, the inhibition is the change of the read-out against control, counted positive when it falls.
